Screening results deposited in PubChem BioAssay by National Center for Advancing Translational Sciences (NCATS).
The list is not random: actives were taken first. Their share in the collection is about 11%.
G9a inh = qHTS Assay for Inhibitors of Histone Lysine Methyltransferase G9a | G9a H3K9 monomethylation, AlphaScreen, 2 h | Potency, µM (doses to about 102 µM), for inactives: at the top dose activity, negative = inhibition, actives largely listed as inhibitors | 350,000 tested, 8.8% active; note: % is set by controls: 0 for no effect and ±100 for the full control effect; nearly all actives have a fitted effect of over 75% in size
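Readings reflect AlphaScreen signal from monomethyl-H3K9 antibody detection. HMT at 20 nM; substrate b-H3K9 500 nM; cofactor SAM 20 uM; 2 h RT reaction; compounds tested as titrations in qHTS with 15 min preincubation.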
BAZ2B inh = qHTS Assay for Inhibitors of BAZ2B; Potency, µM (series often up to 114 µM), for the others: at the highest dose activity change, negative = inhibition, actives largely listed as inhibitors; AID 504333, 2011; 360,000 tested, 4.4% active; Bromodomain adjacent to zinc finger domain protein 2B (Homo sapiens), Q9UIF8; AlphaScreen BAZ2B-H3K14Ac peptide displacement; note: % is set by controls: 0 for no effect and ±100 for the full control effect; nearly all actives have a fitted effect of over 60% in size
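Complex of BAZ2B and biotin-H3K14Ac (50 nM apiece) forms over 30 min at RT, then faces library compounds up to 110 uM for another 30 min; AlphaScreen beads added, 20 min dark incubation, luminescence read.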
JMJD2A Tudor = qHTS Assay for Inhibitors of JMJD2A-Tudor Domain | Potency, µM (highest dose often 114 µM), without a hit: at the top dose activity change, negative = inhibition, most hits filed as inhibitors | AlphaScreen JMJD2A-Tudor / H3K4me3 peptide binding | 390,000 tested, 4.4% active; note: % is set by controls: 0 for no effect and ±100 for the full control effect; nearly all actives have a fitted effect of over 50% in size
L3MBTL1 block = qHTS Assay for the Inhibitors of L3MBTL1 | Potency, µM (series often up to 57.1 µM), for the others: at the highest dose activity, negative = inhibition, hits mostly inhibitors | 230,000 tested, 0.66% active | Lethal(3)malignant brain tumor-like protein 1 (Homo sapiens), Q9Y468 | AID 485360, 2010 | AlphaScreen L3MBTL1–H3K9me1 peptide binding; note: % is set by controls: 0 for no effect and ±100 for the full control effect; nearly all actives have a fitted effect of over 60% in size
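First, the protein-peptide complex forms for 30 min at room temperature (L3MBTL1 50 nM, biotinylated H3K9me1 peptide 75 nM). Next, compounds are pin-transferred and incubated 30 min. Finally, AlphaScreen beads are added and read after 30 min.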
HP1b chromo inh = HTS for Inhibitors of HP1-beta Chromodomain Interactions with Methylated Histone Tails; Potency, µM (titrated, usually from 114 µM), inactives show top-dose activity change, negative = inhibition, most hits filed as inhibitors; Chromobox protein homolog 1 (Homo sapiens), P83916; 390,000 tested, 0.56% active; AlphaScreen HP1-beta / biotin-H3K9me3 peptide binding; note: nearly all actives have a fitted effect of over 70% in size
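Compound inhibition of the preformed complex between 50 nM HP1-beta and 50 nM biotinylated H3K9me3 peptide was read by AlphaScreen. Buffer was PBS pH 7.4 with 0.01% Tween-20. Incubations ran 30 min at room temperature, with 10 ug/mL donor/acceptor beads.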
Active calls of the source: *; ! = a repeat was not active; [ ] = another dose, or the depositor's remark. Calls come from the whole dose curve; as a rule, active = well fitted inhibition curve with a large enough effect; inconclusive = small, poorly fitted or top-dose-only effect; inactive = no such curve, though single readings can be large or run the other way. Potency is the fitted concentration of half-maximal effect.

How did O=C1NC(=O)C(=Cc2ccc(-c3ccc(S(=O)(=O)N4CCOCC4)cc3)o2)C(=O)N1 do in these assays?
G9a inh: 7.08µM*; BAZ2B inh: -5.0%; JMJD2A Tudor: -22.1%; L3MBTL1 block: -6.4%; HP1b chromo inh: 45.3%

Results for O=c1c2ccccc2nc(/C=C\c2ccc(F)cc2)n1-c1ccccc1F ?
G9a inh: -1.7%[59 µM]; BAZ2B inh: 1.3%; JMJD2A Tudor: -2.4%; HP1b chromo inh: 39.0%

How did CC(C)CN(CC(C)C)c1ccc(C=C2C(=O)NC(=S)NC2=O)cc1[N+](=O)[O-] do in these assays?
G9a inh: inconclusive; BAZ2B inh: 35.5µM*; JMJD2A Tudor: 35.5µM*; L3MBTL1 block: inconclusive; HP1b chromo inh: -83.9%

What do the screens show for `CC(=NCCCn1ccnc1)c1c(O)n(Cc2ccccc2)c(=O)[nH]c1=O`?
G9a inh: -7.6%; BAZ2B inh: inconclusive; JMJD2A Tudor: -18.9%; HP1b chromo inh: 35.5%

Results for CSc1ncc(/C=C2/C(=O)NC(=O)N(C3CCCCC3)C2=O)cn1 ?
G9a inh: inconclusive; BAZ2B inh: inconclusive; JMJD2A Tudor: inconclusive; L3MBTL1 block: 0.0%; HP1b chromo inh: -19.8%

How did NC(Cc1ccc(N(CCCl)CCCl)cc1)C(=O)O (stereo unspecified) do in these assays?
G9a inh: 10.6µM*!

What do the screens show for `O=C1NC(=O)N(c2ccc3c(c2)OCO3)C(=O)/C1=C/c1ccc(N2CCCC2)o1`?
G9a inh: inconclusive; BAZ2B inh: -34.7%; JMJD2A Tudor: -2.1%; L3MBTL1 block: -5.5%; HP1b chromo inh: 23.6%

What do the screens show for `FC(F)(F)c1cccc(C2NCc3ccccc3-n3cccc32)c1` (stereo unspecified)?
G9a inh: inconclusive; BAZ2B inh: inconclusive; JMJD2A Tudor: inconclusive; HP1b chromo inh: 4.0%

How did CN1CCN(c2ccc(/C=C3\C(=O)NC(=S)N(c4cccc(Br)c4)C3=O)o2)CC1 do in these assays?
G9a inh: inconclusive; BAZ2B inh: 39.8µM*; JMJD2A Tudor: inconclusive; L3MBTL1 block: -19.7%; HP1b chromo inh: inconclusive

How did O=c1[nH]c(O)c(/C=C2/C=CC(c3cc(Cl)ccc3Cl)=N2)c(=O)[nH]1 do in these assays?
G9a inh: 50.1µM*; BAZ2B inh: inconclusive; JMJD2A Tudor: inconclusive; HP1b chromo inh: 27.7%

How did CC1OC(O[C@H]2C[C@@H](O)[C@]3(CO)[C@@H]4C(CC[C@]3(O)C2)[C@@]2(O)CC[C@H](C3=CC(=O)OC3)[C@@]2(C)C[C@H]4O)C(O)C(O)C1O (stereo partly specified) do in these assays?
G9a inh: 27.7%[59 µM]

What do the screens show for `CN(C)c1ccc(/C=C2/C(=O)NC(=O)N(CCc3ccc(F)cc3)C2=O)cc1`?
G9a inh: inconclusive; BAZ2B inh: inconclusive; JMJD2A Tudor: 28.2µM*; L3MBTL1 block: -7.6%; HP1b chromo inh: -0.1%

What do the screens show for `O=C1NC(=O)N(Cc2ccccc2)C(=O)/C1=C/N1CCCc2ccccc21`?
G9a inh: 7.94µM*; BAZ2B inh: inconclusive; JMJD2A Tudor: inconclusive; L3MBTL1 block: inconclusive; HP1b chromo inh: 6.5%

How did OC1(c2ccc(Cl)cc2)CCN(Cc2c[nH]c3ccccc23)CC1 do in these assays?
G9a inh: 29.6%[59 µM]; JMJD2A Tudor: -33.8%; HP1b chromo inh: -16.4%

What do the screens show for `CCCCC/C=C\C=C\[C@H](CCCCCCCC(=O)O)OO`?
G9a inh: 6.7%[59 µM]

Results for O=C1NC(=O)C(=Cc2ccc(N3CCOCC3)cc2)C(=O)N1 ?
G9a inh: 44.7µM*; BAZ2B inh: -3.2%; JMJD2A Tudor: 0.0%; L3MBTL1 block: 4.4%; HP1b chromo inh: 50.4%

How did C=CCSc1nnc(NC(=O)c2ccc(Cl)nc2)s1 do in these assays?
G9a inh: -49.9%[12.7 µM]; BAZ2B inh: -25.8%; JMJD2A Tudor: -1.2%; HP1b chromo inh: 73.4%

Results for CCC(=Nc1ccc(Cc2ccncc2)cc1)c1c(O)n(C)c(=O)n(C)c1=O ?
G9a inh: 79.4µM*; BAZ2B inh: -5.7%; JMJD2A Tudor: -8.6%; L3MBTL1 block: -1.7%; HP1b chromo inh: 20.2%

What do the screens show for `O=C(O)c1ccc([N+](=O)[O-])c([N+](=O)[O-])c1`?
JMJD2A Tudor: -20.7%; HP1b chromo inh: -12.8%
